Among all 2,500 compounds or so, about 1,100 (44%) were called active. The set was probably picked from earlier hits. Some of the results follow. A number with no mark means an inactive call.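 The calls were made as follows: active = inhibition above 50% at 4 µM in the single-point screen; inactive = inhibition of 50% or less.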
Assay: blockers of TNF-a NF-kB luciferase induction – cell-based, HEK293T NF-kB-Luc, luminescence, selectivity assay for NOD1/NOD2 signaling inhibitor project, primary screen (AID 1852)
Conditions: TNF-a induced, 14 h, at 4 µM, active compounds read high
In the case of `Cc1noc(C)c1CSc1nc2ccccc2nc1NS(=O)(=O)c1ccc(Cl)cc1`, the inhibition is reported as 102% (active). `CCC1C(=NO)C(CC)C(c2ccccc2)NC1c1ccccc1` (configuration not stated) showed an inhibition of 32.5%. For `CCCCCn1c(=O)[nH]c2cc(C(=O)N3CCN(Cc4ccc5c(c4)OCO5)CC3)ccc2c1=O`, the inhibition was 34.6%. Compound `Cc1sc(NC(=O)CSc2ncn(-c3ccccc3)n2)nc1-c1ccccc1` has an inhibition of 33.1%. For `O=C1/C(=C\c2cc(Cl)c(O)c(Cl)c2)SC(=S)N1Cc1ccccc1`, the inhibition was 82.7% (active). With `O=C(CSc1ncnc2c1oc1ccccc12)N1CCCc2ccccc21` the inhibition was 18.1%. Compound `Cc1ccc(O)c(C(=O)c2cnc3c(c2)COc2ccc(C)cc2-3)c1` has an inhibition of 22%. Work on `Cc1ccc(C2=NN(C(=O)CCl)C(c3cccs3)C2)o1` (configuration not stated) yielded an inhibition of 43.6%. Work on `CC(C)(C)c1ccc(C(=O)Nc2sc3c(c2C(=O)O)CCC3)cc1` yielded an inhibition of -51.1%. Compound `Cc1nc(N2CCC(C)CC2)c2c(C)c(C(=O)Nc3cc(F)ccc3C)sc2n1` has an inhibition of -61.2%. With `CC(=C/c1ccccc1)/C=N/n1c(-c2ccncc2)n[nH]c1=S` the inhibition was 94.4% (active). With `CC1C/C(=C\c2cccnc2)C(=O)/C(=C/c2cccnc2)C1` (configuration not stated) the inhibition was 109% (active). In the case of `CCOC(=O)C1(Cc2ccccc2C)CCCN(C(=O)CN2C(=O)CSC2=O)C1` (configuration not stated), the inhibition is reported as 31.1%. In the case of `CCOc1cc(/C=C2\CCC/C(=C\c3cc(Cl)c(O)c(OCC)c3)C2=O)cc(Cl)c1O`, the inhibition is reported as 87.7% (active). With `O=[N+]([O-])c1cc(Cl)cc(/C=N/NC(=S)Nc2cc(S(=O)(=O)N3CCOCC3)ccc2Cl)c1O` the inhibition was 49.1%. With `COc1ccc(C2(c3ccc(OC)cc3)NC(=O)N(CC(=O)Nc3ccc(C(N)=O)cc3)C2=O)cc1` the inhibition was 59.3% (active). For `COc1ccc(CCNC(=S)NC2CCN(Cc3ccccc3)CC2)cc1OC`, the inhibition was 43.5%. With `Cc1ccc(S(=O)(=O)CC#CCOC(=O)c2ccc([N+](=O)[O-])cc2)cc1` the inhibition was 91.4% (active). In the case of `Cc1cc(Cl)c(S(=O)(=O)N2CCCCCC2)cc1OCC(=O)NC1CCCCC1`, the inhibition is reported as 55.3% (active). In the case of `CCOC(=O)C1=C(c2ccc(OC)cc2)C(=O)c2ccccc2C1=O`, the inhibition is reported as 108% (active). For `COc1ccccc1NS(=O)(=O)c1cccc(NC(=O)c2sc3ccccc3c2Cl)c1`, the inhibition was 39.2%. For `CCCC(Oc1ccc(Br)cc1)c1nc2c3cc(OC)c(OC)cc3nc(=S)n2[nH]1` (configuration not stated), the inhibition was 104% (active). `CC1CC(C)C[N+](=C2C=C(N3CCCC3)CC(C)(C)C2)C1` (configuration not stated) showed an inhibition of 49.7%. For `Cc1csc(NC(=S)Nc2cccc(Cl)c2)n1`, the inhibition was 100% (active). Compound `CN1/C(=C\C=[N+](C)c2ccccc2)C(C)(C)c2ccccc21` has an inhibition of 49.5%. `COc1ccc(NS(=O)(=O)c2ccc3c(c2)Cc2ccccc2-3)cn1` showed an inhibition of 25.4%. `Cc1cc(NC(=O)c2cccs2)n(-c2nc3ccccc3[nH]2)n1` showed an inhibition of 35.4%. In the case of `O=C(CN1C(=O)c2ccccc2S1(=O)=O)c1ccc2c(c1)OCCCO2`, the inhibition is reported as 95.7% (active). For `C=C(C(=O)c1ccccc1)C(C)CC(=O)c1ccccc1` (configuration not stated), the inhibition was -8.9%. In the case of `CC(NC(=O)OCc1ccccc1)C(=O)Oc1cc2oc(=O)cc(-c3ccccc3)c2cc1Cl` (configuration not stated), the inhibition is reported as 55.2% (active). `CCOc1ccc2[nH]c3c(NCCc4ccc(OC)c(OC)c4)ncnc3c2c1` showed an inhibition of 39.1%. With `CCN1C(=O)/C(=C/c2nc3ccccc3c(=O)n2-c2ccc(C)cc2)c2ccccc21` the inhibition was 23.6%. In the case of `COc1cc(/C=C2\SC(=S)N(CCC(=O)Nc3ccccc3)C2=O)cc(OC)c1OC`, the inhibition is reported as 6.8%. `Oc1c(C(c2ccc(Cl)cc2)N2CCCC2)cc(Cl)c2cccnc12` (configuration not stated) showed an inhibition of 20%. Compound `CC(=O)Nc1ccc(S(=O)(=O)NCc2nc(-c3ccccc3C)no2)cc1` has an inhibition of -15.1%. `Cc1cc(-c2ccc(C)c(S(=O)(=O)N3CCN(c4ccc(F)cc4)CC3)c2)on1` showed an inhibition of 41%. For `Nc1ncnc(NCc2ccc(F)cc2)c1[N+](=O)[O-]`, the inhibition was 60.6% (active). With `CC1=C(C(=O)OCc2ccc3c(c2)OCO3)C(c2ccc(F)cc2)NC(=O)N1` (configuration not stated) the inhibition was 104% (active). With `CCCc1cc(=O)n2[nH]cc(-c3ccc(Cl)cc3)c2n1` the inhibition was 101% (active). `CCOC(=O)/C=C/C(=O)Nc1ccc(S(=O)(=O)N(C)c2ccccc2)cc1` gave an inhibition of -15.6%. For `CC1=CCCC(C)(C)C1/C=C/C(C)=N/NC(=O)c1ccncc1` (configuration not stated), the inhibition was 59.7% (active). With `CC[n+]1cc(C)ccc1/C=C/c1ccc(N(C)C)cc1` the inhibition was 57.1% (active). In the case of `CCN1/C(=C/C(C)=C/c2sc3ccccc3[n+]2CC)Sc2ccccc21`, the inhibition is reported as 71.8% (active). In the case of `O=C1CSC(c2cccnc2)N1CCc1ccccn1` (configuration not stated), the inhibition is reported as 0.7%. `Cc1ccccc1CN1CCc2c(OCC(=O)N3CCCc4ccccc43)cccc2C1=O` showed an inhibition of 48.2%. Compound `COc1cc(C(=O)Nc2sc3c(c2C(=O)NCc2ccco2)CCCC3)cc(OC)c1OC` has an inhibition of -39.2%. In the case of `Cc1nnc(Sc2nc3ccccc3o2)c2ccccc12`, the inhibition is reported as 45.3%. Work on `Cc1noc(C)c1S(=O)(=O)N1CCCC(C(=O)NCc2ccccc2Cl)C1` (configuration not stated) yielded an inhibition of 21.1%. Work on `Fc1ccc2[nH]c3c(N4CCc5ccccc5C4)ncnc3c2c1` yielded an inhibition of 45.8%. In the case of `Nc1c(Cl)ncnc1N/N=C/c1ccccn1`, the inhibition is reported as 109% (active). In the case of `CC(=O)c1cn(CCOc2cc(C)ccc2C)c2ccccc12`, the inhibition is reported as 60.4% (active). For `CC(=O)n1c(Cl)c(NC(=O)CCl)c2ccccc21`, the inhibition was 82.1% (active). `O=C(COC(=O)c1ccccc1C(=O)c1ccc(Cl)c([N+](=O)[O-])c1)NC1CCCCCC1` showed an inhibition of 27.6%. `CC(C)C(=O)N1CCN(c2nc(-c3ccc(Cl)cc3)cs2)CC1` showed an inhibition of -37.6%. With `Cc1cc(NC(=O)CCS(=O)(=O)c2nc(-c3ccccc3)cc(C(F)(F)F)n2)no1` the inhibition was 46.7%. With `O=C(CSc1nc2nc(-c3cccs3)cc(C(F)(F)F)c2c(=O)[nH]1)Nc1ccc(F)c(F)c1` the inhibition was 86% (active). In the case of `Cc1ccc(C(=O)NC(=C(Cl)Cl)S(=O)(=O)c2ccc(C)cc2)cc1`, the inhibition is reported as 4.6%.
